Test results as given in PubChem BioAssay (NCATS).
Results filed as inconclusive are left out. The source made the active and inactive calls. Unless noted, calls follow the shape of the dose curve; as a rule, active = well fitted curve in either direction with a large enough effect (not every such curve was filed as active); inconclusive = small, poorly fitted or top-dose-only effect, or another doubt; inactive = flat fitted curve, though single readings scatter.

Experiments:
[1] = target: Lysosomal acid glucosylceramidase (Homo sapiens) (UniProt P04062); assay: Glucocerebrosidase-p2 (AID 348; in the data active = potency below about 10 µM; also: potency is read from the fitted curve at half-maximal effect); details: purified GBA, blue fluorogenic substrate, 40 min
Outline: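 Compounds titrated from 0.6 nM upwards against 0.2 nM enzyme in pH 5.9 citric acid/KH2PO4, taurocholate, tween-20; blue fluorogenic substrate 80 uM, 40 min room temperature, stopped and read Ex 365/Em 440 for AC50.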

[2] = AP1 Signaling Pathway (AID 357); details: ME-180 AP-1-bla reporter, EGF-induced, beta-lactamase ratio, 5 h; at 7.69 µM (top of the series) unless noted;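 also: ME-180 reporter cells stimulated with EGF at its EC50 level; % is scaled to controls: 0 for no effect and ±100 for the full control effect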
Outline: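 Beta-lactamase reporter under AP-1 response element, ME-180 background. Stimulus: EC50 EGF. Compound exposure 5 h, 37 °C. Detection: CCF4, 2.5 h RT, 460/530 nm. Values: AC50 from titration.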

[3] = Stat Signaling Pathway (AID 446); details: ME-180 SIE beta-lactamase reporter, IL-6 stimulated, 5 h; at 7.69 µM (top of the series) unless noted;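 also: ME-180 cervical cancer cells given 40 pM IL-6 alongside compound; SIE-controlled beta-lactamase reporter measured as 460/530 nm FRET emission ratio; % is scaled to controls: 0 for no effect and ±100 for the full control effect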
Outline: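 ME-180 cells carrying a SIE-driven beta-lactamase reporter are stimulated with 40 pM IL-6 for 5 h at 37C in the presence of compound. The 460/530 nm FRET substrate ratio is read after 2.5 h at RT. Data are normalised to 300 pM IL-6 and to 125 nM JAK inhibitor controls.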

[4] = target: Glucocorticoid receptor (Homo sapiens) (UniProt P04150); assay: GR-EFC Redistribution (AID 451; calls by dose curve; also: potency is read from the fitted curve at half-maximal effect); details: CHO-K1 GR-EFC translocation, beta-gal luminescence, 2 h
Outline: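 CHO-K1 cells stably expressing nuclear-localized β-gal enzyme acceptor and GR fused C-terminally to the enzyme donor fragment; ligand-driven nuclear translocation restores β-gal by complementation. Compounds titrated up to 46 uM final, 2 h at 37 °C; luminescence read.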

[5] = target: Mitogen-activated protein kinase 10 (Mus musculus) (UniProt Q61831); assay: JNK3 AlphaScreen Assay (AID 530); details: JNK3 lysate, c-Jun phosphorylation; series mostly up to 57.1 µM;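 also: kinase came from lysate of stimulated human HepG2 cells; signal reports phosphorylation of biotinylated GST-cJun 1-79 at Ser73 with 10 µM ATP; % is scaled to controls: 0 for no effect and ±100 for the full control effect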
Outline: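 JNK3 came from HepG2 lysates pre-activated with IL-1beta and TNF-alpha and phosphorylated biotinylated GST-cJun (1-79) at 10 uM ATP, pH 7.6, room temperature. Compounds were titrated. AlphaScreen signal used anti-phospho-cJun (Ser73) antibody.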

[6] = target: 3',5'-cyclic-AMP phosphodiesterase 4B (Homo sapiens) (UniProt Q07343); assay: qHTS Assay for Inhibitors of PDE-IV (AID 607; active = well fitted activation curve with a large enough effect in the main read-out, with a control signal flat, not every such curve was filed as active; also: % of control where 0% means no effect); details: HEK293 ACTOne CNG channel cells, membrane potential fluorescence; series mostly up to 22.9 µM
Outline: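 HEK293 ACTOne cells with CNG channel (1000/well), endogenous PDE4; membrane potential dye, compounds up to 22.9 uM final. Fluorescence Ex 535/Em 590; RO 20-1724 (100 uM final) as reference.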

[7] = qHTS Assay for Identification of Small Molecule Agonists for Hypoxia Response Element Signaling Pathway (AID 914; active = well fitted activation curve with a large enough effect in the signal ratio, with a control signal flat, not every such curve was filed as active; the % refers to the signal ratio; also: % of control where 0% means no effect); details: ME-180 (cervical carcinoma) HRE-bla reporter, beta-lactamase ratio, CoCl2, 17 h; activation: stronger effect = higher value
Outline: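 qHTS titration; ME-180 HRE-bla cells; EC50 CoCl2 co-treatment, 17 h at 37 degrees Celsius; CCF4 dye, ex 405nm, em 460nm and 530nm; %Activity from ratio; AC50.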

[8] = qHTS Assay for Lipid Storage Modulators (AID 1519; calls by dose curve); details: Drosophila S3 cells, BODIPY lipid droplet/cell ratio, laser cytometry, cells loaded with oleic acid; for activity change, negative = inhibition: at 57.5 µM (top of the series)
Outline: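 Cells seeded at 5,000 per well were treated with compounds over a concentration series and loaded with oleic acid (400 uM, as added). Lipid droplet fluorescence (488 nm excitation, 500-530 nm channel) was read by laser-scanning cytometry and normalized to 20 uM Triacsin C.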

[9] = Primary qHTS for small molecule stabilizers of the endoplasmic reticulum resident proteome: Secreted ER Calcium Modulated Protein (SERCaMP) assay (AID 1508630; active = well fitted curve in the direction sought with a large enough effect; an effect the other way counts as inactive or inconclusive; also: % is scaled to controls: 0 for no effect and ±100 for the full control effect); details: SH-SY5Y GLuc-SERCaMP (Gaussia luciferase released on ER calcium loss) secretion, thapsigargin, luminescence; series mostly up to 38.4 µM
Outline: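 GLuc-SERCaMP-expressing SH-SY5Y cells, pretreated 16 h with compound, are challenged with thapsigargin to empty ER calcium stores; after 4 h, coelenterazine is added directly to the medium and luminescence is imaged.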

[10] = target: Cytochrome P450 1A2 (Homo sapiens) (UniProt P05177); assay: p450-cyp1a2 (AID 410; calls by dose curve; also: potency is read from the fitted curve at half-maximal effect); details: recombinant CYP1A2, luciferin-ME demethylation, luminescence; series mostly up to 57 µM
Outline: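 Inhibition was calculated relative to 57 uM furafylline (full inhibition). The reaction used human CYP1A2 at 20nM with Luciferin-ME at its Km, 100uM, driven by an NADPH-regenerating system for 60 min at room temperature.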

[11] = NFAT Signaling Pathway (AID 444); details: Jurkat NFAT-bla M1, carbachol, beta-lactamase ratio, 5 h; at 7.69 µM (top of the series) unless noted
Outline: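 Jurkat cells carrying an NFAT-driven β-lactamase reporter and co-transfected muscarinic M1 receptor were treated with compound plus carbachol (1 uM final, an EC50 level) for 5 h at 37 °C. CCF4 loading followed for 1 h at RT; 460/530 nm ratio gave %activity.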

[12] = target: Glucocorticoid receptor (Homo sapiens) (UniProt P04150); assay: GR-GFP Redistribution (AID 450;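 active = compounds whose dose series gives a full or clear partial fitted curve of increased nuclear translocation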; also: potency is read from the fitted curve at half-maximal effect); details: U2OS GR-GFP nuclear translocation, laser cytometry, 2 h
[13] = target: Cytochrome P450 3A4 (Homo sapiens) (UniProt P08684); assay: qHTS Assay for Activators of Cytochrome P450 3A4 (AID 885; active = well fitted curve in the direction sought with a large enough effect; an effect the other way counts as inactive or inconclusive; also: nearly all actives have a fitted effect of over 65% in size); details: recombinant CYP3A4, Luciferin-PPXE luminescence, 60 min; series mostly up to 57.1 µM
Outline: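 Human CYP3A4 (20 nM) with Luciferin-PPXE at 25 uM (its KM) in 200 mM KPO4; 10 min compound preincubation, then NADPH regeneration and 60 min reaction at RT. Luciferin read by luminescence; normalized to 57 uM ketoconazole full inhibition.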

[14] = target: Cytochrome P450 2C19 (Homo sapiens) (UniProt P33261); assay: qHTS Assay for Inhibitors and Substrates of Cytochrome P450 2C19 (AID 899; active = well fitted curve in the direction sought with a large enough effect; an effect the other way counts as inactive or inconclusive; also: potency is read from the fitted curve at half-maximal effect; nearly all actives have a fitted effect of over 60% in size); details: recombinant CYP2C19, luciferin-H EGE luminescence; series mostly up to 57.1 µM
Outline: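 In 50mM KPO4, the reaction held 5nM enzyme and KM-level (10uM) Luciferin-H EGE; it ran 60 min at 37C after NADPH regeneration and a 10 min compound preincubation. Luminescence values were scaled to 57uM ketoconazole as complete inhibition.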

[15] = Confirmation and Secondary Assay for Modulators of Hemoglobin Beta Chain Splicing at IVS2 654 locus (AID 910; active = well fitted curve in the direction sought with a large enough effect; an effect the other way counts as inactive or inconclusive;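 also: per-well total GFP intensity by laser scanning cytometry after 2-day treatment; % of control where 0% means no effect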); details: HeLa EGFP-654 splicing reporter, GFP fluorescence, 48 h; series mostly up to 38.3 µM
Outline: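 HeLa cells stably carrying EGFP interrupted by mutant beta-globin IVS2-654 intron (CMV-driven) were treated with compound for 2 days at 37C; corrected splicing was scored as total peak GFP intensity per well (488 nm excitation, 500-520 nm emission).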

[16] = Confirmation and Secondary Assay for Modulators of Hemoglobin Beta Chain Splicing at IVS2 705 locus (AID 930; active = well fitted curve in the direction sought with a large enough effect; an effect the other way counts as inactive or inconclusive;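 also: HeLa cells stably expressing the EGFP-705 splicing reporter; GFP fluorescence per well restored by corrected splicing of the IVS2-705 intron in EGFP; % of control where 0% means no effect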); details: HeLa EGFP-705 splicing reporter, GFP fluorescence, 48 h; series mostly up to 38.3 µM
Outline: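 Secondary splice-site specificity test uses HeLa expressing CMV-driven EGFP interrupted by IVS2-705; cells were treated 2 days at 37C with 500 nM antisense PNA as positive control.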

[17] = target: Ubiquitin carboxyl-terminal hydrolase 1 (Homo sapiens) (UniProt O94782); assay: Inhibitors of USP1/UAF1: Pilot qHTS (AID 504865; active = well fitted curve in the direction sought with a large enough effect; an effect the other way counts as inactive or inconclusive;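 also: rhodamine fluorescence freed from ubiquitin-rhodamine substrate followed over time; top concentration of the series differs between compounds; % is scaled to controls: 0 for no effect and ±100 for the full control effect; nearly all actives have a fitted effect of over 35% in size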); details: purified USP1/UAF1, Ub-rhodamine cleavage fluorescence; series mostly up to 54.9 µM
Outline: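 Kinetic fluorescence assay: 1nM USP1/UAF1, 15 min compound preincubation, then 150nM Ub-Rho; 480/540 nm.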

[18] = measured here: cell count channel max response
[19] = measured here: lipid channel max response

Sequence of Lysosomal acid glucosylceramidase (Homo sapiens) (P04062 whole entry, looked up): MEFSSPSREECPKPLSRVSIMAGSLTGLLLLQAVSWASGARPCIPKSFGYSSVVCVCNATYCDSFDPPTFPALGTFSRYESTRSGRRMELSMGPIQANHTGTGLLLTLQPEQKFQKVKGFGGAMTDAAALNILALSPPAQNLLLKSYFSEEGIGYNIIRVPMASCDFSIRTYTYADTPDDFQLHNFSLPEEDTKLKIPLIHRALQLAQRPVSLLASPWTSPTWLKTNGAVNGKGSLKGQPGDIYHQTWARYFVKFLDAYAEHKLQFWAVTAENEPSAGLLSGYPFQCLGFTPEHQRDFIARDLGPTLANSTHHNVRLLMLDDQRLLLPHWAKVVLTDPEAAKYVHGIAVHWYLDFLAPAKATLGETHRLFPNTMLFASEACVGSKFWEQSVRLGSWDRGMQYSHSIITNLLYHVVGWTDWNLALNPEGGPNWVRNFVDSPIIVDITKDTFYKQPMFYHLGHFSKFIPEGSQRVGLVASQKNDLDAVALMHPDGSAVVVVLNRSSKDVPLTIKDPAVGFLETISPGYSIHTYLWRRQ
Sequence of Glucocorticoid receptor (Homo sapiens) (P04150 whole entry, looked up, the tested form may be a part): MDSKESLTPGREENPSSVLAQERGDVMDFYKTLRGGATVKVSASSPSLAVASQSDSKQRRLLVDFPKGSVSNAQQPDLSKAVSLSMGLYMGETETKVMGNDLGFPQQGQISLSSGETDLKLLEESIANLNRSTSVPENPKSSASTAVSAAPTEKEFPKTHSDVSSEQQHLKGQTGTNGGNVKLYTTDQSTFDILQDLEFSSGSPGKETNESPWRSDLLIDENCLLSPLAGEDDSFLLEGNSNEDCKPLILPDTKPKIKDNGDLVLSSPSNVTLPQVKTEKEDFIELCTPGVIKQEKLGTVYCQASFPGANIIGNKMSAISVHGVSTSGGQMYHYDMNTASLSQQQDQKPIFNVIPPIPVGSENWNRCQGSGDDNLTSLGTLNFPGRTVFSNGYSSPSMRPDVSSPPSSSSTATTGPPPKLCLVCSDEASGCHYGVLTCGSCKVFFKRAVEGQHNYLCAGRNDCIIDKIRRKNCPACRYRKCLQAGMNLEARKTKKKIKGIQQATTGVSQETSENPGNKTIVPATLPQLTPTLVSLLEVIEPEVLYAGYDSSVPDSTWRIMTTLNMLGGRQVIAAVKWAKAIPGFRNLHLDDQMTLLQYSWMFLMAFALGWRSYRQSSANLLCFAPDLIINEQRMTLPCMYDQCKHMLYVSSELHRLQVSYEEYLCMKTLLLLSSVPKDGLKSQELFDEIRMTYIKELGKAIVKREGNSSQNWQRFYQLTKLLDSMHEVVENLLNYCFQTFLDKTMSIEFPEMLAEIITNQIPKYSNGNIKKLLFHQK
Sequence of 3',5'-cyclic-AMP phosphodiesterase 4B (Homo sapiens) (Q07343 whole entry, looked up): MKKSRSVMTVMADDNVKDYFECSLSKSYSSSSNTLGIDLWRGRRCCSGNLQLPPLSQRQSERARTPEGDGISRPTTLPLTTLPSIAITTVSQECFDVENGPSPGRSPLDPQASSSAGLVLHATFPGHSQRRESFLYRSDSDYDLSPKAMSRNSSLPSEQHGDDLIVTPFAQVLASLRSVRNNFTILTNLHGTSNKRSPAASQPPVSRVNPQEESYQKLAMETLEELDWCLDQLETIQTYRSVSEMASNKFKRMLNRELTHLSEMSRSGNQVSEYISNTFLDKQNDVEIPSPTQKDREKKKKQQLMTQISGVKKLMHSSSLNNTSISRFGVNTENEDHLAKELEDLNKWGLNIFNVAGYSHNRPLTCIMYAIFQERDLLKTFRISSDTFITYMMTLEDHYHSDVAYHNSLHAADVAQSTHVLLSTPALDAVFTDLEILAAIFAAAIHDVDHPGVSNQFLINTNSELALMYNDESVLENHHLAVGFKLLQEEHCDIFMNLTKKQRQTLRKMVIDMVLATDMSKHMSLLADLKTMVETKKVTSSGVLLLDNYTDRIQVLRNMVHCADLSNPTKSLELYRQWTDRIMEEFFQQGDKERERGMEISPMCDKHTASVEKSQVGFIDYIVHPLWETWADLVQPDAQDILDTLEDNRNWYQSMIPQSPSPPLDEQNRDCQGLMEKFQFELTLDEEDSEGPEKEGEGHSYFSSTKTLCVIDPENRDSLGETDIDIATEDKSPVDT
Sequence of Cytochrome P450 3A4 (Homo sapiens) (P08684 whole entry, looked up): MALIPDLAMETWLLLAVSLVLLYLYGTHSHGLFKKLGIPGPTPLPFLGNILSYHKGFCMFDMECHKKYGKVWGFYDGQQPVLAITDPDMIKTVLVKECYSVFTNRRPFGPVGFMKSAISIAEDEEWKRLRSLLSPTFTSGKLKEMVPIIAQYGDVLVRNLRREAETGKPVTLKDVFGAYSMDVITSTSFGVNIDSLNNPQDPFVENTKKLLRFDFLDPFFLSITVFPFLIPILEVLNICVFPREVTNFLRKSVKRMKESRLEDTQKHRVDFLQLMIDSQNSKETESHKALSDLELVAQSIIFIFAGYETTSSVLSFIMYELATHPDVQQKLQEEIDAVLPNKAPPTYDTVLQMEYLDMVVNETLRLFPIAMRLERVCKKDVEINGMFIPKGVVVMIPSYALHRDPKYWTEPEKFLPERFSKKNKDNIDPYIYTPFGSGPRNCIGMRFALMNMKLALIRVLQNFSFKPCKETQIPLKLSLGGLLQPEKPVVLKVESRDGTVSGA
Sequence of Cytochrome P450 1A2 (Homo sapiens) (P05177 whole entry, looked up): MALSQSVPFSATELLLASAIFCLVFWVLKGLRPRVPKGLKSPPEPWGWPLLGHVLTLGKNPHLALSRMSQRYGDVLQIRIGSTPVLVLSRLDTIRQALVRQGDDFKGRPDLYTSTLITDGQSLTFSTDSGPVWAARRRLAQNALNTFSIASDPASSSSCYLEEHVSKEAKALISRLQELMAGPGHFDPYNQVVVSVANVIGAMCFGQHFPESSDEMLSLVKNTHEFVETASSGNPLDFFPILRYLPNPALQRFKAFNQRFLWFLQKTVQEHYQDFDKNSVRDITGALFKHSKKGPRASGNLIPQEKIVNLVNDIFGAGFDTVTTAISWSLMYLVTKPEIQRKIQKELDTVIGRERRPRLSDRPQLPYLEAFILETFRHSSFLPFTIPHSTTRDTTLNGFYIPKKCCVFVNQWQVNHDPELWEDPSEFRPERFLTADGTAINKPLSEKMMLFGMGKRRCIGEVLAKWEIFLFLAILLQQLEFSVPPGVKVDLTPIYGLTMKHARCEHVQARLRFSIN
Sequence of Cytochrome P450 2C19 (Homo sapiens) (P33261 whole entry, looked up): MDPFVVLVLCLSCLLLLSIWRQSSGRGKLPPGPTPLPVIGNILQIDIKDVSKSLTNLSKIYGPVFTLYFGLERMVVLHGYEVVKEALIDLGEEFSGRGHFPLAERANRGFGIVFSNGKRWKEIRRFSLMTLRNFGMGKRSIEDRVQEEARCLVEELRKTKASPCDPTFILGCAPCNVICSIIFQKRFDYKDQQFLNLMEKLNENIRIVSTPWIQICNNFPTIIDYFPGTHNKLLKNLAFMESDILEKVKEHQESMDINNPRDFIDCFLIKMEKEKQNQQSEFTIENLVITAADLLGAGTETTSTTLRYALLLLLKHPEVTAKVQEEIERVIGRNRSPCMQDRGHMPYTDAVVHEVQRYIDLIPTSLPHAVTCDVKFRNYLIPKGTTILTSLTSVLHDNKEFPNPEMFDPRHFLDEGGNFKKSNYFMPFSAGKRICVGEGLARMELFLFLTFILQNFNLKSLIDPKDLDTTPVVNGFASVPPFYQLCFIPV
Sequence of Ubiquitin carboxyl-terminal hydrolase 1 (Homo sapiens) (O94782 whole entry, looked up): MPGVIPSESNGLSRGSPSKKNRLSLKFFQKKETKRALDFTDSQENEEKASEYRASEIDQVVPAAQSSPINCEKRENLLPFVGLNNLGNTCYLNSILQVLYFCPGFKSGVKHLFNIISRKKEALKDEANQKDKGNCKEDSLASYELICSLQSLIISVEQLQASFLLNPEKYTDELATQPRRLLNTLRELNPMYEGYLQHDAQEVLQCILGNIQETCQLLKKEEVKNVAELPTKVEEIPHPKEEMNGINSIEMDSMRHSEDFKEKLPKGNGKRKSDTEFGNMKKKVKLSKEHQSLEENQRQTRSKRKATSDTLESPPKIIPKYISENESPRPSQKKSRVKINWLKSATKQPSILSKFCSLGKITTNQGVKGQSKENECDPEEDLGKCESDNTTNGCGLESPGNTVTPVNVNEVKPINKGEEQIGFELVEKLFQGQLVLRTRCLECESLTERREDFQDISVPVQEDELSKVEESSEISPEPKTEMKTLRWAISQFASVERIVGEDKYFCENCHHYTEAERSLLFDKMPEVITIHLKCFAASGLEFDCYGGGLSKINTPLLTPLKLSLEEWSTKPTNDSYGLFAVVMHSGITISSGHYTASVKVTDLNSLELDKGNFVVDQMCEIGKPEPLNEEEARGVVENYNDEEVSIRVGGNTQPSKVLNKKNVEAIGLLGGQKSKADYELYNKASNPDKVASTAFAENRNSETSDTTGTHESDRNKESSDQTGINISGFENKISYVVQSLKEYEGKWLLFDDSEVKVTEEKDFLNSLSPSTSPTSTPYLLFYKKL

O=C(c1cccc(F)c1)N1CCC2(CCCN(c3ccccn3)C2)CC1
21.3%: max response [8, 19]
inactive: Potency [1] > 11.4 µM | activity change, negative = inhibition [2] -14% | activity, negative = inhibition [3] -2.13% | Potency [4] > 46 µM | Potency [5] | Potency [6] | activation [7] -10.7% | activity change, negative = inhibition [8] 6.75% | outcome [9]
9.06%: max response [8, 18]

O=C(c1cc(C(F)(F)F)cc(C(F)(F)F)c1)N1CCC2(CCCN(c3ccccc3)C2)CC1
-14.9%: max response [8, 19]
1.58%: max response [8, 18]
inactive: Potency [1] > 11.4 µM | activity change, negative = inhibition [2] 22.8% | activity, negative = inhibition [3] 2.12% | Potency [4] > 46 µM | Potency [5] | Potency [6] | activity change, negative = inhibition [8] -18.4% | outcome [9]

O=C(c1cnccn1)N1CCC2(CCN(Cc3ccccc3)CC2)CC1
7.12%: max response [8, 18]
inactive: Potency [1] > 11.4 µM | activity change, negative = inhibition [2] 12.5% | Potency [4] > 46 µM | Potency [5] | Potency [6] | activity change, negative = inhibition [8] 2.37% | outcome [9]
14.3%: max response [8, 19]

O=C(c1ccncc1)N1CCC2(CC1)CN(c1ccccn1)C2
0.68%: max response [8, 18]
inactive: Potency [1] > 11.4 µM | activity change, negative = inhibition [2] 24.8% | Potency [4] > 46 µM | Potency [5] | Potency [6] | activity change, negative = inhibition [8] 3.6% | outcome [9]
6.79%: max response [8, 19]

COc1ccc(C(=O)N2CCC3(CCN(Cc4ccccc4)CC3)CC2)cc1
-0.0682%: max response [8, 18]
7.94%: max response [8, 19]
inactive: Potency [1] > 11.4 µM | activity change, negative = inhibition [2] -0.685% | activity, negative = inhibition [3] 0.0273% | Potency [4] > 46 µM | Potency [5] | Potency [6] | activity change, negative = inhibition [8] 0.635% | outcome [9]

COc1ccc(C(=O)N2CCC3(CCN(CC(C)C)CC3)CC2)cc1
-10.1%: max response [8, 18]
-11.3%: max response [8, 19]
inactive: Potency [1] > 11.4 µM | activity change, negative = inhibition [2] -18% | activity, negative = inhibition [3] -2.75% | Potency [4] > 46 µM | Potency [5] | Potency [6] | activity change, negative = inhibition [8] -2.62% | outcome [9]

COc1ccccc1CNc1ncncc1-c1ccccc1C
inactive: Potency [1] > 11.4 µM | activity change, negative = inhibition [11] -19.5% | activity, negative = inhibition [3] 12.8% | Potency [12] > 46 µM | Potency [4] > 46 µM | Potency [5] | Potency [6] | Potency [13] | Potency [15] | outcome [16] | activity change, negative = inhibition [8] 9.38% | Potency [17] | outcome [9]
5.51%: max response [8, 19]
active: Potency [10] 7.94 µM | Potency [14] 3.98 µM
-3.12%: max response [8, 18]
